Test results reported in PubChem BioAssay (EPA / NIEHS).
Active and inactive are the calls of the source. The calls were made as follows: active = hit-call score of the fitted dose curve at least 0.9, where 1 is the maximum; inactive = score below 0.9.

What was measured:
[1] = ATG_GLI_CIS: Attagene CIS-FACTORIAL HepG2 Assay for human Zinc Finger Protein GLI1 (AID 2282945); details: HepG2, Attagene cis-factorial reporter mRNA, GLI element; actives raise or lower the signal
Procedure, shortened: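 Transiently transfected HepG2 cells report endogenous transcription factor activity via cis-element-driven reporter units. After 24 h compound exposure, reporter mRNA was measured by RT-PCR with capillary electrophoresis; bidirectional fitting against DMSO baseline.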

[2] = ATG_GRE_CIS: Attagene CIS-FACTORIAL HepG2 Assay for human Glucocorticoid Response Elements (GRE) (AID 2282947); details: HepG2 GRE cis-reporter, Attagene multiplex mRNA; actives raise or lower the signal
Procedure, shortened: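 Transiently transfected HepG2 cells carrying GRE cis-reporter units (endogenous TF activity) dosed 24 h; reporter mRNA quantified by RT-PCR, 6-FAM labelling, HpaI digestion and capillary electrophoresis. Bidirectional fit versus DMSO baseline.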

[3] = ATG_ISRE_CIS: Attagene CIS-FACTORIAL HepG2 Assay for human Interferon Regulatory Factor 1 (IRF1) binding to an Interferon-Stimulated Response Element (ISRE) (AID 2282948); details: HepG2 ISRE cis-reporter (Attagene), mRNA transcription readout; actives raise or lower the signal
Procedure, shortened: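 Cell-based cis-reporter assay; HepG2; 24 h exposure; reporter mRNA by RT-PCR plus capillary electrophoresis fluorescence; activity in either direction scored relative to DMSO.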

[4] = ATG_M_06_CIS: Attagene CIS-FACTORIAL HepG2 Assay for M06 Transcription Factor (Internal Marker) (AID 2282950); details: HepG2 Attagene CIS-FACTORIAL M06 internal marker reporter; actives raise or lower the signal
Procedure, shortened: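 Fluorescence-labelled RT-PCR products from cis-promoter reporter units, cut with HpaI and resolved by capillary electrophoresis, give the signal. Cells are human HepG2, dosed for 24 h. Serves as background control, fitted relative to DMSO.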

[5] = biological target: Hypoxia-inducible factor 1-alpha (Homo sapiens) (UniProt Q16665); experiment: ATG_HIF1a_CIS: Attagene CIS-FACTORIAL HepG2 Assay for human Hypoxia Inducible Factor 1 (HIF1A) (AID 2282951); details: HepG2 Attagene cis-factorial HIF1a reporter transcription; actives raise or lower the signal
Procedure, shortened: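 In this multiplexed cell assay, HepG2 cells bearing transfected cis reporters are dosed for 24 h and reporter mRNA is read by RT-PCR plus capillary electrophoresis; signal increases and decreases are both scored against DMSO.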

[6] = biological target: Hepatocyte nuclear factor 6 (Homo sapiens) (UniProt Q9UBC0); experiment: ATG_HNF6_CIS: Attagene CIS-FACTORIAL HepG2 Assay for human Hepatocyte Nuclear Factor 6 (HNF6) (AID 2282952); details: HepG2 Attagene cis-factorial HNF6 reporter transcription; actives raise or lower the signal
Procedure, shortened: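 Cells are HepG2 carrying transiently transfected cis-promoter reporter units. Treatment lasts 24 h, after which reporter transcripts are reverse-transcribed, amplified, FAM-labelled and sized by capillary electrophoresis. DMSO serves as baseline.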

[7] = ATG_MRE_CIS: Attagene CIS-FACTORIAL HepG2 Assay for human Metal Responsive Element (MRE) (AID 2282954); details: HepG2 MRE cis-reporter transcription, Attagene multiplex; actives raise or lower the signal
Procedure, shortened: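 HepG2 cells transiently transfected with cis-element-driven reporter units; mRNA measured 24 h after dosing. Reporter transcripts quantified by RT-PCR, FAM labelling, HpaI digestion and capillary electrophoresis; bidirectional fit versus DMSO.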

[8] = ATG_PBREM_CIS: Attagene CIS-FACTORIAL HepG2 Assay for human Phenobarbital-responsive Enhancer Module (PBREM) (AID 2282955); details: HepG2 PBREM cis-reporter, Attagene multiplexed transcription; actives raise or lower the signal
Procedure, shortened: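 After a 24 h incubation with test chemical, transfected HepG2 cells yield total RNA; reporter-specific RT-PCR products are fluorescently labelled, HpaI-digested and resolved by capillary electrophoresis against ROX size standards.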

[9] = biological target: Paired box protein Pax-6 (Homo sapiens) (UniProt P26367); experiment: ATG_Pax6_CIS: Attagene CIS-FACTORIAL HepG2 Assay for human Paired Box 6 (PAX6) (AID 2282956); details: HepG2 CIS-FACTORIAL PAX6 reporter transcription, RNA readout; actives raise or lower the signal
Procedure, shortened: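 Multiplexed cis-reporter HepG2 system; 24 h treatment; reporter mRNA read by RT-PCR/CE fluorescence; bidirectional fit vs DMSO.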

[10] = ATG_PXRE_CIS: Attagene CIS-FACTORIAL HepG2 Assay for human Pregnane X Receptor Element (PXRE) (AID 2282957); details: HepG2 Attagene CIS-FACTORIAL PXRE reporter, mRNA; actives raise or lower the signal
Procedure, shortened: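 Multiplexed cis-reporter assay in transiently transfected human HepG2 cells; 24 h chemical exposure. Reporter transcripts quantified by RT-PCR with fluorescent labeling and capillary electrophoresis.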

[11] = ATG_PPRE_CIS: Attagene CIS-FACTORIAL HepG2 Assay for human Peroxisome Proliferator-activated Response Element (PPRE) (AID 2282958); details: HepG2 PPRE cis-element reporter, Attagene transcription factor profiling; actives raise or lower the signal
Procedure, shortened: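 Multiplexed reporter transcription units under cis-regulatory promoters were transfected into HepG2 cells to capture endogenous factor activity. A 24 h incubation preceded RNA isolation and fluorescent RT-PCR fragment analysis.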

[12] = ATG_RORE_CIS: Attagene CIS-FACTORIAL HepG2 Assay for human RAR-related Orphan Receptor Element (RORE) (AID 2282959); details: HepG2 Attagene cis-factorial RORE reporter, mRNA; actives raise or lower the signal
Procedure, shortened: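 Fluorescence intensity of reporter-specific cDNA fragments, separated by capillary electrophoresis, gives the signal. Source: HepG2 liver cells transiently transfected with cis-element reporters and exposed 24 h; DMSO-normalized bidirectional fit.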

[13] = ATG_Sox_CIS: Attagene CIS-FACTORIAL HepG2 Assay for human SRY-box transcription factor (SOX) (AID 2282960); details: HepG2 Attagene cis-factorial SOX reporter, mRNA; actives raise or lower the signal
Procedure, shortened: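 After 24 h of chemical treatment, transfected HepG2 reporter cells are lysed for total RNA. Transcript levels come from RT-PCR with labelled primer extension and capillary electrophoresis, analysed bidirectionally versus DMSO.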

[14] = biological target: Transcription factor Sp1 (Homo sapiens) (UniProt P08047); experiment: ATG_Sp1_CIS: Attagene CIS-FACTORIAL HepG2 Assay for human Specificity Protein 1 (Sp1) (AID 2282961); details: HepG2 Sp1 cis-reporter transcription, actives raise or lower the signal
Procedure, shortened: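 Sp1-driven reporter mRNA, read as capillary electrophoresis fluorescence after RT-PCR, in transiently transfected HepG2 cells dosed for 24 h; signal change in either direction relative to DMSO.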

[15] = ATG_SREBP_CIS: Attagene CIS-FACTORIAL HepG2 Assay for human Sterol Regulatory Element Binding (SREBP) (AID 2282962); details: HepG2 Attagene cis-factorial SREBP reporter, mRNA; actives raise or lower the signal
Procedure, shortened: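 mRNA induction of transfected cis-promoter reporters in HepG2 cells, 24 h post-dose. Detection: RT-PCR with 6-FAM-labelled products, HpaI digest, capillary electrophoresis. DMSO served as negative control and baseline.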

[16] = biological target: Signal transducer and activator of transcription 3 (Homo sapiens) (UniProt P40763); experiment: ATG_STAT3_CIS: Attagene CIS-FACTORIAL HepG2 Assay for human Signal Transducer and Activator of Transcription 3 (STAT3) (AID 2282963); details: HepG2, Attagene cis-factorial STAT3 reporter transcription; actives raise or lower the signal
Procedure, shortened: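 HepG2 cells transiently transfected with multiple cis-element-driven reporter units report endogenous transcription factor activity. After 24 h compound exposure, reporter mRNA is measured by RT-PCR, 6-FAM labelling, HpaI digestion and capillary electrophoresis. Fitted bidirectionally versus DMSO.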

[17] = ATG_TA_CIS: Attagene CIS-FACTORIAL HepG2 Assay for human TA Basal Promoter (AID 2282964); details: HepG2 Attagene CIS-factorial TA basal promoter reporter; actives raise or lower the signal
Procedure, shortened: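 Multiplexed mRNA reporter assay, HepG2, 24 h. Reporter cDNA amplified, 6-FAM primer-extended, HpaI-cut, CE-sized; DMSO = negative control and baseline.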

[18] = biological target: Bile acid receptor (Homo sapiens) (UniProt Q96RI1); experiment: ATG_IR1_CIS: Attagene CIS-FACTORIAL HepG2 Assay for human Nuclear Receptor Subfamily 1 Group H Member 4 (NR1H4), IR1 submotif (AID 2282946); details: IR1 reporter transcription, actives raise or lower the signal
Procedure, shortened: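 HepG2 cells transiently transfected with multiple cis-promoter-driven reporter units to measure endogenous transcription factor activity; 24 h exposure. Reporter mRNA read by RT-PCR, FAM labelling, HpaI digestion and capillary electrophoresis. Bidirectional fit versus DMSO.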

[19] = ATG_M_32_CIS: Attagene CIS-FACTORIAL HepG2 Assay for M32 Transcription Factor (Internal Marker) (AID 2282949); details: HepG2 Attagene cis-factorial M32 reporter, mRNA; actives raise or lower the signal;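 also: background control marker of the multiplexed CIS panel rather than a real target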
Procedure, shortened: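 HepG2 cells transiently transfected with multiplexed cis-regulated reporter units, dosed 24 h. Reporter mRNA quantified by RT-PCR, 6-FAM labelling, HpaI digestion and capillary electrophoresis; bidirectional fit vs DMSO.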

[20] = biological target: Heat shock factor protein 1 (Homo sapiens) (UniProt Q00613); experiment: ATG_HSE_CIS: Attagene CIS-FACTORIAL HepG2 Assay for human Heat Shock Transcription Factor 1 (HSE) (AID 2282953); details: HepG2 HSE cis-reporter, Attagene RNA transcription; actives raise or lower the signal
Procedure, shortened: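 After a 24 h incubation with test chemical, transfected HepG2 cells were harvested for RNA; reporter transcripts were measured by RT-PCR and capillary electrophoresis. Values reflect gain or loss of signal relative to DMSO.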

Measured: outcome

Chain of Heat shock factor protein 1 (Homo sapiens) (Q00613 whole entry, looked up): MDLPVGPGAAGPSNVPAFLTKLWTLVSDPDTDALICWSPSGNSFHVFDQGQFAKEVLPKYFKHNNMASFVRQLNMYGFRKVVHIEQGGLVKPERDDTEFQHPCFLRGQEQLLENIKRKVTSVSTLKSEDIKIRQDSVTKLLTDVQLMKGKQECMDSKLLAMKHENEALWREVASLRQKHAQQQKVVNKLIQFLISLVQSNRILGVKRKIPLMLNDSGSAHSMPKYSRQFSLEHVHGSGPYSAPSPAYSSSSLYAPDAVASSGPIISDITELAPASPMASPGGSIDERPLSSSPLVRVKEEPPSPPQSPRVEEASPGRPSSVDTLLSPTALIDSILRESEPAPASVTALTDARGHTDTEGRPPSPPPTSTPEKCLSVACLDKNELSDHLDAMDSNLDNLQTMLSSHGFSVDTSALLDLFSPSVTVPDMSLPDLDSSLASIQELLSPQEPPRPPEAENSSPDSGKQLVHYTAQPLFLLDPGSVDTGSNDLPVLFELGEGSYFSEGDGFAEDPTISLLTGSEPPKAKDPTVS
Chain of Transcription factor Sp1 (Homo sapiens) (P08047 whole entry, looked up): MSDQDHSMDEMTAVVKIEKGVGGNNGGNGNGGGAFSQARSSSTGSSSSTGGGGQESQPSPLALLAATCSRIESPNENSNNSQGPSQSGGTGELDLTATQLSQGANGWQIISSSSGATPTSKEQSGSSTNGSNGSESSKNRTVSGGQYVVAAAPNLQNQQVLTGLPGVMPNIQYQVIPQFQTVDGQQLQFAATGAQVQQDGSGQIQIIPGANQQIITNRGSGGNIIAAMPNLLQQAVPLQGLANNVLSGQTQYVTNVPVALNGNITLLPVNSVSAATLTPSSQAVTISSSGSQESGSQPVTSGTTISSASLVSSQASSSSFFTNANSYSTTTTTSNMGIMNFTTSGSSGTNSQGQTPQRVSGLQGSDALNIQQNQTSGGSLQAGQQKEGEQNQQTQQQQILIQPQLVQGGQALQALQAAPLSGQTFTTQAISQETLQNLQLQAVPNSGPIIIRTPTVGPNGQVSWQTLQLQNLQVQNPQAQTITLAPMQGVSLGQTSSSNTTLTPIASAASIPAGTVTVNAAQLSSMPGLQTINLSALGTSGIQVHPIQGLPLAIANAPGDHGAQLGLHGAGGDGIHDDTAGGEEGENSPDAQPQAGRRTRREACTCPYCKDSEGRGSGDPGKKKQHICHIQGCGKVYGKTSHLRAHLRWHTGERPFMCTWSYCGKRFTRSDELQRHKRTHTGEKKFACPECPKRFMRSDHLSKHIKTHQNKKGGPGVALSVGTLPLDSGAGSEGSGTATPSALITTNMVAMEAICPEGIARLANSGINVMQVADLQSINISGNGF
Chain of Bile acid receptor (Homo sapiens) (Q96RI1 whole entry, looked up): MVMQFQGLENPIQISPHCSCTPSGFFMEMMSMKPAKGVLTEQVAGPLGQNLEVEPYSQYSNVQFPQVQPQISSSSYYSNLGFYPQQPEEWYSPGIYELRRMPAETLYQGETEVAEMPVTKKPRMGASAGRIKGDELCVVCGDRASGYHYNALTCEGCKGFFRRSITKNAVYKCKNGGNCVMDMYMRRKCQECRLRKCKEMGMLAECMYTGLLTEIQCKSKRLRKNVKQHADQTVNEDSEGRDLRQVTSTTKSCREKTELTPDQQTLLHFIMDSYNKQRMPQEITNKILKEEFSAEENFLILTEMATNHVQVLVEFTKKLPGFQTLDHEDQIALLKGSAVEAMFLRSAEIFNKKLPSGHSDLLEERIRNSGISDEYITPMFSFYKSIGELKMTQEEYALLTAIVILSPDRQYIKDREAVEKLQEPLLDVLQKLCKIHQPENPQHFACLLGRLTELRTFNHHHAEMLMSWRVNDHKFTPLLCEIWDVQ
Chain of Signal transducer and activator of transcription 3 (Homo sapiens) (P40763 whole entry, looked up): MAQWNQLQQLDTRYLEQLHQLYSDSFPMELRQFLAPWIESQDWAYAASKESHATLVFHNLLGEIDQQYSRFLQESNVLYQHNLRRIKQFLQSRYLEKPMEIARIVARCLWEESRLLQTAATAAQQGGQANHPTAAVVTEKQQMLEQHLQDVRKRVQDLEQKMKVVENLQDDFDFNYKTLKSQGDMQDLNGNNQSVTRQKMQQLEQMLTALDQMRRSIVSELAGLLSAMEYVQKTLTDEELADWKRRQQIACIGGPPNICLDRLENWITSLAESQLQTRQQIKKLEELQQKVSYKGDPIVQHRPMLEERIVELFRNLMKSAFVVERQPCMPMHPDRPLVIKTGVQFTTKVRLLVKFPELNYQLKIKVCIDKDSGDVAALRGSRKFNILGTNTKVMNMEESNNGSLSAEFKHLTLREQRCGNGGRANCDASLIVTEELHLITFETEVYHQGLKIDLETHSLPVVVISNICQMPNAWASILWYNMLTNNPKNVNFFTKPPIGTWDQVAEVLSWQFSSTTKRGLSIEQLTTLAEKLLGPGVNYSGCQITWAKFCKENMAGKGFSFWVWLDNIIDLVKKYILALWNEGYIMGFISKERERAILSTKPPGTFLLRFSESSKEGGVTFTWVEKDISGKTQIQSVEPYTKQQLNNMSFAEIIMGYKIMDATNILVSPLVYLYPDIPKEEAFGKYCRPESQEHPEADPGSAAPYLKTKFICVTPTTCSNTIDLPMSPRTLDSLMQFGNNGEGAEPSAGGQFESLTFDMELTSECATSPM
Chain of Hypoxia-inducible factor 1-alpha (Homo sapiens) (Q16665 whole entry, looked up): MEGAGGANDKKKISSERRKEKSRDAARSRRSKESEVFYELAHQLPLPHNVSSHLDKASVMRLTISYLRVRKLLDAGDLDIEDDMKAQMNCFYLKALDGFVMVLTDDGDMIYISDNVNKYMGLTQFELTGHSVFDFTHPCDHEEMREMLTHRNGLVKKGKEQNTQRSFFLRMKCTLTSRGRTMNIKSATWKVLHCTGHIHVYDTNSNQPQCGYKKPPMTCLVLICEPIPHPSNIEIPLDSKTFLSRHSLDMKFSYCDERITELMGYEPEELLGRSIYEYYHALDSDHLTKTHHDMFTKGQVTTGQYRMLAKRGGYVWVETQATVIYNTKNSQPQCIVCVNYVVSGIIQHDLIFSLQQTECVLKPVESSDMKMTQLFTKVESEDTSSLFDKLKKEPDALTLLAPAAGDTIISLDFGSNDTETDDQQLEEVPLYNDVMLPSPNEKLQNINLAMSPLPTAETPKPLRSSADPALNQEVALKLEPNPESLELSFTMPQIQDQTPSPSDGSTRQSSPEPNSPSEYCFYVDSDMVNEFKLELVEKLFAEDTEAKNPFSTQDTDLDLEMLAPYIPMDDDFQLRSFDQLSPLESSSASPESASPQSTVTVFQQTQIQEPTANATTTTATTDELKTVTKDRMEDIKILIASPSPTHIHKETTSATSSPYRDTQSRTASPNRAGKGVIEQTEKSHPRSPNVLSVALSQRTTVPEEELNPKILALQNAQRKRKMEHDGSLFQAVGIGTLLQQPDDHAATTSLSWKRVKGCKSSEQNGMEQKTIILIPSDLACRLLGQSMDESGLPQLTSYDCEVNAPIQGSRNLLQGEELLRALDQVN
Chain of Hepatocyte nuclear factor 6 (Homo sapiens) (Q9UBC0 whole entry, looked up): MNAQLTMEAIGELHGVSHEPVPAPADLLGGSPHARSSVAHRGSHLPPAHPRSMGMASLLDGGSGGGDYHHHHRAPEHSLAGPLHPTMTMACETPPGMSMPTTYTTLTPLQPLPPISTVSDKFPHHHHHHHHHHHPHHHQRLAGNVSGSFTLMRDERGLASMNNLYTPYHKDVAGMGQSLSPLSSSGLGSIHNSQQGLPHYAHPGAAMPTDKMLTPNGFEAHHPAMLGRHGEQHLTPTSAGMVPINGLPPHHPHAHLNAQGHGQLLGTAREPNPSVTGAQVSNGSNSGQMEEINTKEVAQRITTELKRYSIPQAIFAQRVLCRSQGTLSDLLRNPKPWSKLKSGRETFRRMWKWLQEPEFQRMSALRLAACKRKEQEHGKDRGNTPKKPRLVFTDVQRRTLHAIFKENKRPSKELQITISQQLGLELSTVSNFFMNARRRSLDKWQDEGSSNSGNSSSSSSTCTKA
Chain of Paired box protein Pax-6 (Homo sapiens) (P26367 whole entry, looked up): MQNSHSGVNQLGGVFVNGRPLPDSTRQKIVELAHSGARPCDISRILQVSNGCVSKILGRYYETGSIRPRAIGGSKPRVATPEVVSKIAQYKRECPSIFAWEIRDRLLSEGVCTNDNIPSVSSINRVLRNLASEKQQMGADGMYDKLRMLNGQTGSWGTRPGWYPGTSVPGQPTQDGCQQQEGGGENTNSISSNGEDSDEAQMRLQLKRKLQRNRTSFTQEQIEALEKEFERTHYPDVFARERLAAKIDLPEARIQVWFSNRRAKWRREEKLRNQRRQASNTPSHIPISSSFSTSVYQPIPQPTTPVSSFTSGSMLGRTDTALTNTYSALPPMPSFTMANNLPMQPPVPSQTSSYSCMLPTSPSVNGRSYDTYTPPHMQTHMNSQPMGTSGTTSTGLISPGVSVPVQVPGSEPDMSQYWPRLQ

FC(F)(F)C(F)(F)C(F)(F)C(F)(F)CCI
inactive: [1] | [2] | [3] | [4] | [5] | [6] | [7] | [8] | [9] | [10] | [11] | [12] | [13] | [14] | [15] | [16] | [17]

C=CC(F)(F)C(F)(F)C(F)(F)C(F)(F)C(F)(F)C(F)(F)C(F)(F)C(F)(F)C=C
inactive: [18] | [2] | [3] | [19] | [4] | [5] | [6] | [20] | [7] | [9] | [10] | [11] | [12] | [13] | [14] | [15] | [16] | [17]

FC(F)(F)C(F)(F)C(F)(F)C(F)(F)C(F)(F)C(F)(F)CCS
inactive: [18] | [2] | [3] | [19] | [4] | [5] | [6] | [20] | [7] | [9] | [11] | [12] | [13] | [14] | [15] | [16] | [17]

COC(=O)C1CCC(C(=O)OC)CC1 (centres undefined)
inactive: [18] | [3] | [4] | [5] | [6] | [20] | [7] | [9] | [11] | [12] | [13] | [14] | [15] | [16] | [17]

FC(F)(F)C(F)(F)C(F)(F)N(C(F)(F)C(F)(F)C(F)(F)F)C(F)(F)C(F)(F)C(F)(F)F
inactive: [18] | [2] | [3] | [19] | [4] | [5] | [6] | [20] | [7] | [8] | [9] | [10] | [11] | [12] | [13] | [14] | [15] | [16] | [17]

C=CC/C=C/C/C=C/C/C=C/C
inactive: [18] | [2] | [3] | [19] | [4] | [5] | [6] | [20] | [7] | [9] | [10] | [11] | [12] | [13] | [14] | [15] | [16] | [17]

CCCCCCC(C)OC(=O)CCCCC(=O)OC(C)CCCCCC (centres undefined)
inactive: [18] | [2] | [3] | [19] | [4] | [5] | [6] | [20] | [7] | [9] | [11] | [12] | [13] | [14] | [15] | [16] | [17]

C=C(C)C(=O)OCC(F)(F)C(F)(F)C(F)(F)C(F)(F)C(F)(F)C(F)(F)C(F)(F)F
inactive: [18] | [2] | [3] | [19] | [4] | [5] | [6] | [20] | [7] | [9] | [11] | [12] | [13] | [14] | [15] | [16] | [17]

FC(F)(F)C(F)(F)C(F)(F)C(F)(F)C(F)(F)C(F)(F)C(F)(F)I
inactive: [18] | [2] | [3] | [4] | [5] | [6] | [20] | [7] | [8] | [9] | [11] | [12] | [13] | [14] | [15] | [16] | [17]

O=C(O)C=C(C(F)(F)F)C(F)(F)F
inactive: [18] | [2] | [3] | [4] | [5] | [6] | [20] | [7] | [8] | [9] | [11] | [12] | [13] | [14] | [15] | [16] | [17]

CCCCCCCCC(F)(F)C(F)(F)C(F)(F)C(F)(F)C(F)(F)C(F)(F)F
inactive: [18] | [2] | [3] | [19] | [4] | [5] | [6] | [20] | [7] | [8] | [9] | [10] | [11] | [12] | [13] | [14] | [15] | [16] | [17]

FC(F)(Br)C(F)(F)C(F)(F)C(F)(F)C(F)(F)C(F)(F)Br
inactive: [18] | [2] | [3] | [4] | [5] | [6] | [20] | [7] | [8] | [9] | [10] | [11] | [12] | [13] | [14] | [15] | [16] | [17]
